In PubChem BioAssay:

Assays:
[1] = test system: Human papillomavirus type 1a protein E7 (residues 44-93); experiment: small molecules binding HPV E7 44-93 – biochemical, small-molecule microarray, residues 44-93, 635 nm fluorescence, primary screen (AID 1108); conditions: fluorescence 635 nm, higher = more signal;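 note: E7 fragment applied at 1 µg/mL in TBST for 1 h at 4 C; score combines spot fluorescence with its signal to noise ratio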
[2] = hepatitis C replication reporter changes, two-sided – Huh7 cells, luciferase reporter, HCV replication inhibitor project, primary screen (AID 1109); conditions: Huh7 HCV replicon luciferase reporter, 48 h; higher = more signal;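 note: huh7 hepatoma cells harbouring a luciferase neomycin HCV replicon reporter; luciferase luminescence as measure of HCV replicon replication; test concentration not given here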
[3] = biological target: Left-right determination factor 2 (Homo sapiens) (UniProt O00292); experiment: small molecules binding LEFTY2 protein – biochemical, small-molecule microarray, 635 nm fluorescence scan, primary screen (AID 1110); conditions: higher = more signal
Left-right determination factor 2 (Homo sapiens), sequence (O00292 whole entry, looked up): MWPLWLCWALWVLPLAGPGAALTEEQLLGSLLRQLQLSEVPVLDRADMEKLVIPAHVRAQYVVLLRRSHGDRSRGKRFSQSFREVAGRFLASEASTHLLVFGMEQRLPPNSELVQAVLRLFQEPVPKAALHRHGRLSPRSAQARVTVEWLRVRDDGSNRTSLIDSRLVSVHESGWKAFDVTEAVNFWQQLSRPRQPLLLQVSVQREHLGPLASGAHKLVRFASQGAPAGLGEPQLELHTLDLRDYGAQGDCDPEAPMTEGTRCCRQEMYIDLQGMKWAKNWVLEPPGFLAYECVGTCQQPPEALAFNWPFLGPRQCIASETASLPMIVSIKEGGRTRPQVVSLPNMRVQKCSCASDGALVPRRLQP

[4] = biological target: Calmodulin-1 (Homo sapiens) (UniProt P0DP23); experiment: small molecules binding calmodulin-1 with EGTA – biochemical, small-molecule microarray, Cy5-labelled CALM1, profiling panel (AID 1111); conditions: Cy5-CALM1 binding fluorescence, higher = more signal;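 note: labelled calmodulin applied in Tris saline Tween buffer holding calcium plus EGTA and DTT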
[5] = biological target: Calmodulin-1 (Homo sapiens) (UniProt P0DP23); experiment: small molecules binding Ca-loaded calmodulin-1 – biochemical, small-molecule microarray, Cy5-labelled CALM1, plus calcium, artefact control for SMM control-protein annotation, profiling panel (AID 1112); conditions: Cy5-CALM1 binding fluorescence, higher = more signal;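 note: score merges spot fluorescence with signal to noise from triplicate slides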
[6] = probe aWnt5a binding to arrayed compounds – biochemical, biotinylated probe, 635/667 nm fluorescence, primary screen (AID 1113); conditions: small-molecule microarray, higher = more signal;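 note: score merges 667 nm fluorescence intensity with signal-to-noise per printed feature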
[7] = probe aShh binding to arrayed compounds – biochemical, biotinylated probe, 635/667 nm fluorescence, primary screen (AID 1114); conditions: small-molecule microarray, higher = more signal;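 note: probe is biotin-labelled aShh protein from a stem cell growth factor screen; measures binding of labelled protein to compounds printed on the slide; score merges feature fluorescence at 667 nm with signal-to-noise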
[8] = probe aNog binding to arrayed compounds – biochemical, biotinylated probe, 635/667 nm fluorescence, primary screen (AID 1115); conditions: small-molecule microarray, higher = more signal;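 note: probe is biotinylated aNog protein used at 0.15 µg/mL for 1 h at 4 C; z-score combines 667 nm fluorescence of each spot with its signal to noise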
[9] = biological target: Torsin-1A-interacting protein 1 (Homo sapiens) (UniProt Q5JTV8); experiment: compound microarray binding of lysate hLAP1 – cell lysate, small-molecule microarray, COS7 lysate, 635/667 nm fluorescence, primary screen (AID 1116); conditions: 635 nm fluorescence, higher = more signal
Torsin-1A-interacting protein 1 (Homo sapiens), sequence (Q5JTV8 whole entry, looked up): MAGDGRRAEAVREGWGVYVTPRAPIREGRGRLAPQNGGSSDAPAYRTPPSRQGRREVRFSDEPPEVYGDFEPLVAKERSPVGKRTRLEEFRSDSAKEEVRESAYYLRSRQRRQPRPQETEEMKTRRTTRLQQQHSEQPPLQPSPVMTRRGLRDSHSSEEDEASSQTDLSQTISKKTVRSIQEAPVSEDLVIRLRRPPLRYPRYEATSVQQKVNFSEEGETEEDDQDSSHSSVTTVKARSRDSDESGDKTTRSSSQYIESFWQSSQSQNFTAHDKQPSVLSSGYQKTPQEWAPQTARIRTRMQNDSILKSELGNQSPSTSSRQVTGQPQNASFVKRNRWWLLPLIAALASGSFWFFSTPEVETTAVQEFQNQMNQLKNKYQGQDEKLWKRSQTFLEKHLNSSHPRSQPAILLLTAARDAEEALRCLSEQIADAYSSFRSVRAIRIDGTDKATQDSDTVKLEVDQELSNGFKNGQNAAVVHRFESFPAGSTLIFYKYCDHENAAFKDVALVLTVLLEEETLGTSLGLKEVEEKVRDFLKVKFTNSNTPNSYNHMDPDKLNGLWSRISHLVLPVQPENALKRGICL

[10] = biological target: Alpha-bungarotoxin (Bungarus multicinctus) (UniProt P60615); experiment: compounds binding labelled alpha-BTX control protein – biochemical, small-molecule microarray, Alexa647 label, 635/667 nm fluorescence, artefact control for SMM control protein annotation, profiling panel (AID 1117); conditions: alpha-BTX-A647 binding fluorescence, higher = more signal
Alpha-bungarotoxin (Bungarus multicinctus), sequence (P60615 whole entry, looked up): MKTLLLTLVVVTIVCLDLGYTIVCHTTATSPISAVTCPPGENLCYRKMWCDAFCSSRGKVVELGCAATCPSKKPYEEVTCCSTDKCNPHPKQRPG

Row | SMILES | composite z-score [1] | z-score [2] | composite z-score [3] | composite z-score [4] | composite z-score [5] | composite z-score [6] | composite z-score [7] | composite z-score [8] | composite z-score [9] | composite z-score [10]
1 | COc1ccc(C#Cc2ccc3c(c2)[C@]2(C(=O)N3)[C@H](c3ccc(OCCO)cc3)N3[C@H](c4ccccc4)[C@H](c4ccccc4)OC(=O)[C@H]3[C@@H]2C(=O)N2CCc3cc(OC)c(OC)cc3C2)cc1 | 1.33 | -1.23 | 0.461 | 1.08 | 0.684 | -0.0215 | 0.0589 | -0.155 | 0.168 | 0.841
2 | Cc1ccccc1C(O)C1C=CC2C(=O)N(c3ccccc3)C(=O)C2N1Nc1ccc([N+](=O)[O-])cc1 (stereo not given) | 1.42 | -0.598 | 0.174 | 1.05 | 0.656 | -0.012 | 0.0684 | 1.63 | 2.03 | 0.625
3 | COCCOC(=O)N1C(=O)[C@@]2(c3cc(C#CC4(O)CCCCCC4)ccc31)[C@H](C(=O)N1CCN(c3ncccn3)CC1)[C@H]1C(=O)O[C@H](c3ccccc3)[C@H](c3ccccc3)N1[C@@H]2c1ccccc1OCCO | 1.37 | -2.22 | 1.2 | 0.348 | 0.0618 | -0.184 | 0.116 | -0.263 | 0.334 | 0.684
4 | C=CCNC(=O)[C@H]1[C@@H]2C(=O)O[C@@H](c3ccccc3)[C@@H](c3ccccc3)N2[C@@H](c2ccc(O)cc2)[C@]12C(=O)N(C(=O)OCCOC)c1ccc(C#CCC(C(=O)OC)C(=O)OC)cc12 | 1.07 | -1.53 | 0.798 | 1.5 | 0.475 | -0.147 | -0.154 | 0.0213 | 1.48 | 0.201
5 | COc1cc(NN2C(C(O)c3ccc(I)cc3)C=CC3C(=O)N(c4ccccc4)C(=O)C32)cc(OC)c1OC (stereo not given) | 1.46 | -0.573 | 0.391 | 1.85 | 0.663 | 0.136 | 0.213 | 1.23 | 1.64 | 1.68
6 | COC(=O)C1=CC(CCCO)=CC(C)N(Cc2cccc(OC(F)(F)F)c2)C=C1C(=O)OC (stereo not given) | 1.35 | -0.307 | -0.708 | 1.02 | 1.15 | -0.0643 | 0.0929 | 0.716 | 0.595 | 0.498
7 | C=C(C(=O)CC[C@@H](OC(=O)c1ccccc1-c1ccccc1C(=O)O)c1ccccc1OCCO)C(C)C | 1.38 | -2.63 | 0.355 | 0.0583 | -0.7 | -0.0405 | 0.232 | -0.409 | 0.202 | 1.05
8 | Cc1ccc(S[C@]2(C(=O)NCc3ccccc3)CC(=O)N(Cc3cc(C(F)(F)F)cc(C(F)(F)F)c3)[C@@H]2c2ccc(CO)cc2I)cc1 | -0.262 | -0.861 | -1.24 | -0.36 | 0.585 | -0.228 | -0.319 | -0.216 | 0.0893 | -1.05
9 | COCCOC(=O)N1C(=O)[C@@]2(c3cc(C#CC4(O)CCCCCC4)ccc31)[C@H](c1ccc(OCCO)cc1)N1[C@H](c3ccccc3)[C@H](c3ccccc3)OC(=O)[C@H]1[C@@H]2C(=O)Nc1nc2ccccc2s1 | 1.22 | -2.43 | 0.985 | 1.35 | 0.249 | -0.006 | 0.214 | 0.721 | 1 | 0.968
10 | CCCCCCCCCCC(O)C1C=CC2C(=O)N(c3ccccc3)C(=O)C2N1Nc1ccccc1F (stereo not given) | 0.648 | -0.211 | -0.24 | 1.03 | 1.07 | -0.0715 | 0.246 | 0.238 | 0.0092 | 0.533
11 | COc1cc(CO)cc(I)c1O[C@H]1C=C(C(=O)NCCO)C[C@@H](NCC2CCCCC2)[C@@H]1O | 0.552 | -1.58 | 0.392 | -0.11 | -0.197 | -0.0512 | 0.0639 | -0.319 | 0.164 | 0.394
12 | C=CCC(OC(C)=O)[C@@H]1[C@@H](N(Cc2ccc(-c3cccc(C(F)(F)F)c3)o2)C(=O)c2cccc3ccccc23)c2cc(OCCCO)ccc2N1C(=O)Cc1ccc(OC)cc1 (stereo not given in full) | 0.328 | -0.72 | -0.391 | -0.534 | -0.738 | -0.208 | 0.167 | -0.083 | 0.0368 | -0.0191
